High-throughput results (PubChem BioAssay)
An excerpt weighted towards active compounds, which were near 5.8% of everything screened.
12-LOX inh: blocks human arachidonate 12S-lipoxygenase | purified 12hLO, xylenol orange hydroperoxide absorbance | Potency, µM (titrated, usually from 108 µM), most hits filed as inhibitors | actives 1.1% (n = 580,000) | AID 1671190
Target sequence (P18054 whole entry, looked up): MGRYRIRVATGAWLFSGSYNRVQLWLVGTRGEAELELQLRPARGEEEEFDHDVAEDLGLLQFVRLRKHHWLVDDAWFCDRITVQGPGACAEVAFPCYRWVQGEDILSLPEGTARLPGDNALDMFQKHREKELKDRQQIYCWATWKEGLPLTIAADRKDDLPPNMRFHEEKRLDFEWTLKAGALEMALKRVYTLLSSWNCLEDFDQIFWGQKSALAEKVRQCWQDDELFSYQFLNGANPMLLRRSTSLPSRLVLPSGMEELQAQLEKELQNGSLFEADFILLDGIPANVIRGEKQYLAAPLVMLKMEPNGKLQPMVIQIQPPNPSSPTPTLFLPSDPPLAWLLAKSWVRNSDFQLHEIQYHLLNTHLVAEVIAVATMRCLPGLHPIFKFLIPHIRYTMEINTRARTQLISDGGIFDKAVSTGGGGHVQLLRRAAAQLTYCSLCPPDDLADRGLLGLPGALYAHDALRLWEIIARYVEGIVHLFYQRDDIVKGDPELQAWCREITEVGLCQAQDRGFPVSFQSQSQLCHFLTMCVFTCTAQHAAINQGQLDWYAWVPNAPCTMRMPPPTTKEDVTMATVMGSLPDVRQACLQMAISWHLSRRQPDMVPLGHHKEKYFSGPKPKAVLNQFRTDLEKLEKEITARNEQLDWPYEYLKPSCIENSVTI
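Purified human 12hLO (150 nM final) in 25 mM Hepes, 0.01% Triton X-100, pH 7.0 was preincubated 15 min at room temperature with compound. Then 40 uM arachidonic acid was added, 30 min. Hydroperoxide was read by Fe-XO absorbance ratio 573/405 nm.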
KB-V1 MDR tox: KB-V1 MDR subline cytotoxicity; KB-V1 MDR cells viability, CellTiter-Glo, 72 h; Potency, µM (titrated, usually from 46.1 µM), hits mostly cytotoxic; actives 3.4% (n = 400,000); AID 1347076; also: nearly all actives have a fitted effect of over 60% in size
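KB-V1, DMEM (no phenol red) + 10% FBS; cpd pin-transferred, titration series; 72 h, 37 degrees C; CellTiter-Glo, luminescence. Data normalized, curve-fit.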
SW480 rereplic: induces DNA re-replication in SW480 colon adenocarcinoma cells | SW480 DNA re-replication, Hoechst DNA content imaging, 48 h | Potency, µM (series often up to 46.1 µM), usual class: activators | actives 1.8% (n = 340,000) | AID 624297; also: nearly all actives have a fitted effect of over 55% in size
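Readout is total intensity of Hoechst-stained nuclei, excited at 405 nm and collected at 500-530 nm. Compound treatment lasted 48 hr at 37 C in 5% CO2 before staining.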
PINK1 modulator: changes PINK1 expression; PINK1 immunofluorescence, high-content cytometry, 24 h; Potency, µM (series often up to 76.6 µM), most hits filed as activators; actives 0.2% (n = 410,000); AID 624263; active = well fitted activation curve with a large enough effect; inconclusive = small, poorly fitted or top-dose-only effect; cell line not stated here; also: nearly all actives have a fitted effect of over 65% in size
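PINK1 protein, normally rapidly degraded, was detected by immunofluorescence after 24 hour compound treatment of a stable cell line. Titration data (5 concentrations) came from laser-scanning cytometry, with CCCP-treated wells as controls.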
KB-3-1 tox: KB-3-1 parental cell cytotoxicity | AID 1347075 | actives 1.4% (n = 400,000) | Potency, µM (top dose mostly 46.1 µM), actives largely listed as cytotoxic | KB-3-1 viability, CellTiter-Glo ATP luminescence, 72 h; also: nearly all actives have a fitted effect of over 60% in size
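Using CellTiter-Glo luminescence, growth of non-resistant KB-3-1 adenocarcinoma cells is assessed 72 h after pin-tool compound addition at 37 °C. Normalized responses across the concentration series yield fitted curves.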
MCF10A rerep: inducers of DNA re-replication in MCF 10A breast cells. actives 2.9% (n = 350,000). MCF 10A DNA re-replication, Hoechst nuclear intensity, 48 h. Potency, µM (highest dose often 46.1 µM), usual class: activators; also: nearly all actives have a fitted effect of over 50% in size
Large screens that a line does not name were inactive; ! = not active in a repeat. Unless noted, calls follow the shape of the dose curve; as a rule, active = well fitted curve in the direction sought with a large enough effect; inconclusive = small, poorly fitted or top-dose-only effect, or another doubt; inactive = no such curve, though single readings can be large; an effect the other way counts as inactive or inconclusive.

O=C(NC[C@H]1C[C@@H]2CCN1C[C@@H]2CN1CCN(c2ccc(F)cc2)CC1)Nc1cccc(F)c1	none (no result: KB-V1 MDR tox, SW480 rereplic, PINK1 modulator, KB-3-1 tox, MCF10A rerep)
O=C(c1cc(C(=O)NCc2ccccc2)c(=O)n(Cc2ccccc2)c1)c1cc(Cl)ccc1O	12-LOX inh inconclusive, KB-V1 MDR tox 18µM, KB-3-1 tox inconclusive, MCF10A rerep inconclusive
O=C1NC2C(O)C(O)C(O)C(O)C2c2cc3c(c(O)c21)OCO3 (configuration not stated)	KB-V1 MDR tox 0.52µM, KB-3-1 tox inconclusive
Oc1cc(Cl)c(Cl)c(Cl)c1Cl	PINK1 modulator inconclusive, MCF10A rerep 14.6µM
Cc1cccc(CN2CCN(Cc3ccc(Cl)cc3)CC2)c1	12-LOX inh inconclusive, KB-V1 MDR tox inconclusive, SW480 rereplic inconclusive, MCF10A rerep 7.3µM
Cc1cc(C)cc(C(=O)N2CCC3(CC2)c2nccn2-c2ccccc2CN3C)c1	none (no result: KB-V1 MDR tox, SW480 rereplic, PINK1 modulator, KB-3-1 tox, MCF10A rerep)
CN(C)CCCC(=O)N1C2CCC1CN(Cc1cccnc1)C2	none (no result: KB-V1 MDR tox, SW480 rereplic, PINK1 modulator, KB-3-1 tox, MCF10A rerep)
c1csc(-c2ccc(-c3cccs3)s2)c1	none (no result: KB-V1 MDR tox, SW480 rereplic, PINK1 modulator, KB-3-1 tox, MCF10A rerep)
O=c1c2ccccc2nc(CN2CCCCCC2)n1-c1ccc(F)cc1	none
O=C(COc1ccc(S(=O)(=O)N2CCOCC2)cc1)N1CCN(Cc2ccc3c(c2)OCO3)CC1	KB-V1 MDR tox 16.4µM
O=C(CCn1cccn1)N1C[C@H](c2cccc(F)c2F)[C@@H]2[C@H]1C1CCN2CC1	none (no result: KB-V1 MDR tox, SW480 rereplic, PINK1 modulator, KB-3-1 tox, MCF10A rerep)
C=CCCC[C@@H]1OC(=O)CNC(=O)C([C@@H](C)CC)NC(=O)[C@@H]2CCCN2C(=O)C([C@@H](C)CC)OC(=O)[C@H](Cc2ccccc2)N(C)C(=O)[C@H](C(C)C)NC(=O)C1(C)C (some centres not stated)	KB-3-1 tox inconclusive (no result: SW480 rereplic, MCF10A rerep)
COc1ccc(C(=O)N2Cc3cnnn3-c3ccccc3C2C#N)cc1 (configuration not stated)	SW480 rereplic inconclusive
O=C1NC2C(=CC(O)C(O)C2O)c2cc3c(cc21)OCO3 (configuration not stated)	KB-V1 MDR tox 2.3µM, KB-3-1 tox 3.3µM, MCF10A rerep inconclusive
O=C(NCc1ccccc1)c1cccn(Cc2ccccc2)c1=O	none (no result: 12-LOX inh)
O=C(COc1ccc(Br)cc1)N1CCN(Cc2ccc3c(c2)OCO3)CC1	12-LOX inh inconclusive
CCOC(=O)Cc1csc(NC(=O)c2c(O)c3ccccc3n(CCC(C)C)c2=O)n1	KB-V1 MDR tox 8.2µM, KB-3-1 tox inconclusive
COc1ccc2c(c1)/C(=C/c1cnc[nH]1)C(=O)N2	KB-V1 MDR tox 10µM, SW480 rereplic inconclusive, KB-3-1 tox inconclusive, MCF10A rerep inconclusive
COc1ccc(CNCCc2c(C)[nH]c3ccc(OC(F)(F)F)cc23)c(OC)c1	12-LOX inh inconclusive, KB-V1 MDR tox 7.3µM, SW480 rereplic inconclusive, KB-3-1 tox inconclusive, MCF10A rerep 21µM
COc1cc2c3c(c1OC)Oc1ccc(cc1)C[C@H]1c4c(cc(OC)c(OC)c4Oc4ccc(cc4)C[C@@H]3N(C)CC2)CCN1C	SW480 rereplic 2.6µM, MCF10A rerep inconclusive
CCOC(=O)c1c(C)n(Cc2ccc(F)cc2)c2ccc(O)cc12	KB-V1 MDR tox 16.4µM, SW480 rereplic inconclusive, KB-3-1 tox inconclusive
C1=C(c2c[nH]c3ccccc23)CCNC1	none (no result: KB-V1 MDR tox, SW480 rereplic, PINK1 modulator, KB-3-1 tox, MCF10A rerep)
